Screening results (PubChem BioAssay)
An excerpt weighted towards active compounds, which were near 3.4% of everything screened.
SIRT5 inh = blocks human SIRT5 desuccinylation of peptide. Q9NXA8. Purified SirT5, succinyl-peptide AMC, trypsin-coupled fluorescence. inhibition, % at 15 µM. 330,000 tested, 1.1% active. AID 652115; in the data active means inhibition above about 15%; inconclusive means no clear call, values can overlap the other calls
Target sequence (Q9NXA8 whole entry, looked up): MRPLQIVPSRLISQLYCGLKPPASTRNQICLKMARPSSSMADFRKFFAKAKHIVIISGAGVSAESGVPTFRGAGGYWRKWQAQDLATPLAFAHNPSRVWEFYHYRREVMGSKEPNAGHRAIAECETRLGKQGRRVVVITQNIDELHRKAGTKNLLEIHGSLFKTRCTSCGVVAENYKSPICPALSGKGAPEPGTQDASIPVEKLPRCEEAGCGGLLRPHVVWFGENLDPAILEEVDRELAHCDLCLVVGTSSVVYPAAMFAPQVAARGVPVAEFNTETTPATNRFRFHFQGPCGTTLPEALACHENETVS
LGR2 antag = Drosophila LGR2 receptor signaling inhibition; 380,000 tested, 0.35% active; inhibition, % at 9.99 µM; HEK293 LGR2, CRE-luciferase, bursicon-stimulated, 4 h;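 active means drop in luminescence signal, shown as inhibition above about 50% in the replicate tests, limit read from the data, passing the limit was not always enough; inconclusive means probably only some replicates passing the limit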;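 further: agonist challenge used bursicon conditioned medium at about half maximal strength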
PGC1a acetyl inh = modulators of PGC1a acetylation. U2OS PGC1a acetylation, AlphaScreen anti-acetyl-lysine; with virally co-expressed GCN5 acetyltransferase. inhibition, % at 15.6 µM. 350,000 tested, 0.17% active;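 active means every replicate shows inhibition of at least 40%; inconclusive means mean inhibition at least 40% but some replicate below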;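 further: 0% = neutral control wells and 100% = positive control wells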
EWS-Fli block = blocks EWS/Fli oncoprotein-driven transcription | A673 NR0B1-luciferase reporter, viability-normalised | inhibition, % at 12.6 µM | 350,000 tested, 0.67% active;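 active means mean inhibition of at least 50% after viability correction, with every replicate also passing that limit; inconclusive means mean reaches 50% but only one of two replicates passes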;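 further: firefly luciferase signal divided by Alamar Blue viability fluorescence both relative to DMSO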
PAX8 reporter = lowers PAX8-driven luciferase in RMG-I cells | RMG-I TPO-luciferase reporter, SteadyGlo, 24 h | inhibition, % at 12.6 µM | 360,000 tested, 1.2% active;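 active means mean replicate inhibition at least 60% with every replicate also reaching 60%; inconclusive means only one of the two criteria is met; inactive means mean below 60% and not all replicates reaching 60%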;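 further: luciferase light reporting Pax8 driven TPO promoter activity; plate controls were median of neutral control wells for no effect and mitoxantrone controls for full effect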
Ecoli rRNA inh = selective bacterial rRNA inhibition in E. coli. AID 720706. 350,000 tested, 1.6% active. E. coli WT GFP vs humanized-ribosome RFP mutants, fluorescence, 24 h; stronger effect = lower value; DMSO median 0, no signal -100. GFP signal change (wild-type ribosome), % (no concentration beside the values);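 active means significant combined selectivity score with lowered wild-type GFP, culture density cut under 30%, mutant RFP and density less affected; inactive means any of these conditions unmet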
* marks the source's active call; other numbers are inactive results; ? = inconclusive; / = not tested or not shown; ! = repeats disagree.

SMILES | SIRT5 inh | LGR2 antag | PGC1a acetyl inh | EWS-Fli block | PAX8 reporter | Ecoli rRNA inh
CC[n+]1c(/C=C/N(C)c2ccccc2)oc2ccccc21 | 5.2 | 8.1 | 11.0 | 7.1 | 49.6 | -18.9*
O=C1O[C@@H](c2ccccc2)[C@@H](c2ccccc2)N2[C@@H](c3ccc(OCCO)cc3)[C@]3(C(=O)Nc4ccc(C#CC5=CCCCC5)cc43)[C@@H](C(=O)NC[C@H](O)c3ccccc3)[C@H]12 | 12.4 | / | -1.2 | 0.6 | / | /
O=C(NC12CC3CC(CC(C3)C1)C2)N1CCN(c2ncccn2)CC1 | -0.8 | 7.6 | / | 8.0 | -15.7 | -20.7*
COc1ccc(NC(=O)Nc2ccc3c(c2)C(=O)N([C@@H](C)CO)C[C@@H](C)[C@@H](CN(C)CC2CCCCC2)OCCCC[C@@H](C)O3)cc1 | -4.4 | -0.1 | -20.4 | 23.8 | 76.7* | -11.8
CC(=O)C1=C(C)N(Cc2ccccc2)C(=O)N[C@H]1c1cccc(C(F)(F)F)c1 | 1.8 | -23.1 | -8.2 | -9.7 | 18.4 | -32.5
COc1ccc(C(C)=O)cc1CSc1nnnn1-c1ccc(O)cc1 | -4.7 | 7.0 | 0.5 | 8.8 | 12.5 | -48.3*
CCOC(=O)CNC(=O)CSc1nnc(NC(=O)c2ccc(C)cc2)s1 | 1.1 | 72.7* | / | 42.4 | 19.7 | 24.4
CCCN1C(=O)/C(=C/c2ccc(C)o2)SC1=Nc1ccc(OC)cc1 | / | 0.5 | / | / | / | /
O/N=C/c1ccnc(SCc2ccccc2)n1 | -0.4 | -119.0 | / | -48.6 | -71.2 | -16.2*
CC1=NN(c2ccc(C)c(C)c2)C(=O)/C1=C\C=C\c1ccc([N+](=O)[O-])o1 | -1.3 | / | 59.3* | 66.9* | 70.0* | /
COc1ccc(N/C=C\C(=O)c2ccc3ccccc3c2)cc1 | 2.4 | -48.3 | -4.5 | 6.4 | -16.3 | 3.7
Cc1sc(N)nc1-c1ccc2c(c1)OCCO2 | -0.3 | -12.0 | / | -31.0 | -23.1 | 4.3
CN(C)CCOc1ccc2c(c1)C(=O)C(=Cc1ncc([N+](=O)[O-])n1C)C2 | 2.5 | 99.6* | 92.6* | 52.3* | 98.8* | -64.8
COc1ccc(-n2nc(C(=O)NCC(=O)Nc3cc(OC)c(OC)c(OC)c3)c3ccccc3c2=O)cc1Cl | -1.3 | -2.4 | 4.1 | 7.6 | 80.9* | 4.1
CCOc1ccc2nc(N3CCCCCC3)sc2c1 | -10.0 | -20.5 | -5.9 | -23.1 | / | -31.9*
COc1ccc(-c2c(-c3ccccc3)c(C(=O)C(=O)NCCCN(C)C)n3ccc4cc(OC)c(OC)cc4c23)cc1OC | -4.7 | -6.2 | -16.9 | 85.7* | 18.1 | -7.3
C[C@@H]1CN([C@H](C)CO)C(=O)c2cc(-c3cccnc3)cnc2O[C@@H]1CN(C)C(=O)c1cccc(F)c1 | 0.7 | -7.4 | -10.0 | -5.5 | / | 2.3
CO[C@H]1CN(C)C(=O)c2cc(NC(=O)c3nc4ccccc4s3)ccc2OC[C@H](C)N(Cc2cncnc2)C[C@@H]1C | 15.0* | -12.1 | -1.4 | -12.3 | / | 0.9
O=C(Cn1ncc(Cl)c(Cl)c1=O)N1CCN(Cc2ccccc2)CC1 | -1.2 | 103.8* | / | 66.6* | 73.3* | 11.8
COc1ccc(S(=O)(=O)Nc2ccc3c(c2)CC(=O)N([C@H](C)CO)C[C@H](C)[C@@H](CN(C)C(=O)NC2CCCCC2)O3)cc1 | -4.7 | -22.9 | 5.3 | -1.4 | -32.9 | 1.0
CNC[C@@H]1Oc2ccc(NC(C)=O)cc2C(=O)N(C)C[C@H]1C | / | / | / | / | / | 6.9
C[C@@H]1CN([C@@H](C)CO)C(=O)c2cc(NC(=O)Nc3ccccc3)ccc2O[C@@H](C)CCCCO[C@@H]1CN(C)CC1CCCCC1 | 0.8 | -1.2 | -9.4 | 9.7 | 34.6 | 5.1
CC(C)N(CCCNC(=O)c1ccc(CS(=O)(=O)c2c(Cl)cccc2Cl)o1)Cc1ccccc1 | -3.0 | -11.6 | -2.3 | 3.0 | 62.0* | 6.2
CN(CCOc1ccccc1)C(=O)c1ccc(OC2CCN(C(=O)C3CC3)CC2)cc1 | 12.2 | -2.6 | 2.0 | 0.6 | 16.3 | -18.6*
O=C(Nc1ccc(F)cc1)c1ccc(C(=O)N2CCOCC2)cc1 | -3.6 | -6.4 | 2.9 | -10.1 | -38.1 | 13.7
SMILES | SIRT5 inh | LGR2 antag | PGC1a acetyl inh | EWS-Fli block | PAX8 reporter | Ecoli rRNA inh
CCN(CC)C(=N)/C(C#N)=N/Nc1ccccc1 | 16.8* | -30.0 | 4.7 | -63.3 | -45.5 | -2.3
COc1ccc(S(=O)(=O)N2CCC3(CC2)CN(Cc2ccncc2)[C@H](CO)c2[nH]c4cc(OC)ccc4c23)cc1 | / | 4.5 | 6.8 | -12.4 | / | -3.5
O=C(N/N=C/c1sc(N2CCOCC2)nc1-c1ccccc1)c1cccc(S(=O)(=O)N2CCCC2)c1 | 8.1 | / | 3.8 | 20.3 | 73.8* | /
CCC(=O)N1CC(=O)N2[C@H](CO)[C@H](c3ccc(-c4cccnc4)cc3)[C@H]2C1 | 0.0 | -1.3 | 1.5 | -4.3 | 1.5 | 3.4
COc1cccc(NC(=O)c2nn(C)c(C(=O)Nc3cccc(OC)c3)c2[N+](=O)[O-])c1 | -0.5 | 6.1 | / | 2.9 | 16.4 | -39.6*
COc1ccc(C(=O)NC(=O)Nc2cc(C)ccn2)cc1 | 0.9 | 74.5* | 9.9 | 72.7* | / | 14.6
C[C@H]1CCCCO[C@@H](CN(C)C(=O)c2ccccc2)[C@@H](C)CN([C@@H](C)CO)C(=O)c2cc(NC(=O)Nc3ccc(C(F)(F)F)cc3)ccc2O1 | -1.8 | -10.9 | -1.6 | -15.0 | 89.3* | 0.4
CCOC(=O)c1ccccc1NC(=O)c1ccc2c(SCC(=O)O)c3c(nc2c1)CCCC3 | 22.3* | 6.2 | / | 2.8 | -6.0 | -10.1
C/C=C/c1ccc2c(c1)O[C@@H](CN(C)CC1CCOCC1)[C@H](C)CN([C@@H](C)CO)S2(=O)=O | -0.1 | 17.7 | -41.4 | -6.5 | -2.4 | -4.9
O=c1oc(-c2ccccc2NS(=O)(=O)c2ccc(F)cc2)nc2ccccc12 | 0.5 | 0.8 | 24.6 | 8.3 | 4.7 | -32.2*
COc1cc(OC)cc(C(=O)NCC(=O)OCC(=O)/C=C2/N(C)c3ccccc3C2(C)C)c1 | 26.6* | 13.0 | -6.5 | 3.4 | -2.5 | -22.3
CCc1ccc(/C=N/NC(=O)Cc2ccc(OC)c(OC)c2)s1 | -0.8 | -5.2 | / | / | 14.1 | -23.6*
COc1ccccc1C#Cc1ccc([C@@H]2[C@H](C#N)N(C(=O)C3CCCCC3)[C@H]2CO)cc1 | 6.0 | 12.6 | -14.8 | / | 25.8 | 1.6
Cc1ccc(-c2nc3ccc([N+](=O)[O-])cc3[nH]2)cc1 | -3.4 | 54.1* | -9.0 | -16.4 | -51.3 | -50.7
C=CCn1c(-c2c[nH]c3ccccc23)n[nH]c1=S | / | / | -8.1 | / | 27.1 | /
CN(C)S(=O)(=O)c1cccc(NC(=O)CSc2nc3ccccc3[nH]2)c1 | 3.1 | -10.5 | 10.6 | 6.8 | 39.1 | -25.7
O=C(Nc1oc2ccccc2c(=O)c1-c1ccc(Br)cc1)c1ccco1 | 0.6 | -6.2 | 6.1 | -1.1 | -3.2 | -22.8
CC(C)/C=C(/C(=O)c1ccc(Cl)cc1Cl)n1cncn1 | 0.6 | 26.3 | / | -6.2 | 0.8 | -0.7
Cc1ccc(S(=O)(=O)N(C)C[C@@H]2OCCCC[C@@H](C)Oc3ccc(NC(=O)NC4CCCCC4)cc3C(=O)N([C@@H](C)CO)C[C@@H]2C)cc1 | 15.2* | 2.2 | 1.0 | 16.0 | 15.8 | 3.1
